For 23 compounds, growth results are on record in PubChem BioAssay (NCI).

Compounds without any hit were thinned out: in the full panel of roughly 83,000, 20% have a hit.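 For each line, cells grew in 96-well plates with the test compound present at a single concentration for 48 hours.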 Values without a mark were called inactive. Activity calls are given as the source filed them. Rule for the calls: active = growth percent below 10; inactive = the rest.

The subject of the assay is HL-60(TB) leukemia. The experiment in a line: NCI-60 one-dose screen, 48 h (100 = growth as untreated, 0 = no growth, -100 = all killed). To be noted: 10 µM unless noted.
As for `CSc1nn2c(-c3ccc4ccccc4c3)ccnc2c1C#N`, the growth was 14.1%.
Take `CN(C)CCS(=O)(=O)Nc1cc(-c2ccc3ncc(C#N)c(Nc4ccc(F)c(Cl)c4)c3c2)cnc1Cl`: the growth is -28.4% (active).
As for `Clc1ncccc1Nc1ccc2nnc(-c3ccncc3)n2n1`, the growth is 89.5%.
For the compound `Cc1cc(N(CCCNc2ccnc3cc(Cl)ccc23)Cc2ccco2)nc(Cl)n1`, the growth was 17.5%.
With `O=C1Cc2cc(CCN3CCN(c4nsc5ccccc45)CC3)c(Cl)cc2N1`, the growth was 108%.
Take `O=C(NNC(=S)Nc1ccccc1)c1cc2ccc1CCc1ccc(cc1)CC2`: the growth is 77.1%.
In the case of `C/C(=N\N=C1/SCC(=O)N1c1ccccc1)c1ccco1`, the growth was 99%.
As to `N#Cc1cccc(NC(=O)c2cc(-c3ccc(F)cc3F)ccc2O)c1`, the growth was -19.1% (active).
For `COC1=C(OC)C(=O)C(OC)=C(OC)C1=O`, the growth is 102%.
As to `Cc1cc(C)c(N)c(S(=O)(=O)O)c1`, the growth was 106%.
To `CCN(Cc1ccccc1)c1ccc(C=O)cc1` belongs 85.2%; to `O=C1CC2C=CCN2C=C1NC(=O)c1ccccc1` (stereo not drawn), 100%; to `O=[N+]([O-])c1ccc(-c2ncc(-c3ccc(O)cc3O)[nH]2)cc1`, 145%.
On to `CN(C)c1ccc(/C=C/C(=O)c2cccc(Nc3nc(Nc4ccccc4)nc(Nc4ccccc4)n3)c2)cc1`, for which the growth was 99.9%.
`CCSC1=NC2C(N(CC)C(=O)N2CC)N1/N=C/C=C/c1ccccc1[N+](=O)[O-]` (stereo not drawn): the growth was -49.4% (active).
For the compound `COc1cc(OC)c(NC(=O)n2ncc3cc(Nc4ncnc5ccccc45)ccc32)cc1Cl`, the growth is 82.9%.
`C=C1C(=O)O[C@H]2[C@H]1CC/C(COC(=O)NCc1ccc(Cn3c(=O)sn(CCCI)c3=O)cc1)=C\CC[C@@]1(C)O[C@@H]21`: the growth was -9.41% (active).
With `CC1c2ccccc2-c2ccccc2N1C` (stereo not drawn) the figure was 106%; with `COc1ccc(C2NC3=C(CCCC3)C(C#N)(C#N)C2(C#N)C#N)cc1` (stereo not drawn), 41.3%; with `COc1ccc(/C=C(/C2=NCCN2)n2ccc3ccccc32)cc1`, 92%.
On to `NC(=O)c1cccc(-n2ccc3cc(NC(=O)Nc4cc(C(F)(F)F)cc(C(F)(F)F)c4)ccc32)n1`, for which the growth was 39.3%.
As to `Oc1cccc2ccc(N/N=C/c3cc(CN4CCOCC4)c(O)c4ncccc34)nc12`, the growth is 0.899% (active).
Consider `Cn1c(=O)c2c(nc(N3CCCC3)n2C)n(C)c1=O`, for which the growth was 95.4%.
